{
  "source": "paper PMC6212790",
  "about": "“How bacterial xenogeneic silencer rok distinguishes foreign from self DNA in its resident genome”",
  "note": "In all, about 33,000 sequences were measured (“e-score”: median about -0.038, highest 2% from about 0.33 on). The list comes from a sample in which the highest values are over-represented; it also holds similar and randomly drawn sequences.",
  "data": [
    {"target": "T1, GST-Rok-C97-191 (Bacillus subtilis subsp. subtilis str. …, UniProt O34857 97-191)", "T1 sequence": "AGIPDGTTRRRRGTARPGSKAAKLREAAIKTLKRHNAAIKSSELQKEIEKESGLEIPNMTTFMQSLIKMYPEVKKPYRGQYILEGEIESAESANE", "assay": "protein binding microarray; Rok is a gene silencer of Bacillus subtilis; high values mean tight binding", "conditions": "protein: recombinant; tags: GST (pTH5325, pDEST15-Magic modified); dsDNA, one strand shown", "outline": "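Each has a 25-mer constant primer and a 35-mer variable part from a de Bruijn sequence of order 10, covering every non-palindromic 8-mer at least 32 times (palindromic 16). Preference for each 8-mer is given as a rank-based, unitless enrichment score (E-score). Its range runs from 0.5 (most favored) to −0.5 (most disfavored).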", "units": {"binding signal": "E-score"}, "values": [
      {"sequence": "GCTAACCA", "binding signal": -0.102},
      {"sequence": "GCGTGAGA", "binding signal": -0.00817},
      {"sequence": "TATAGATA", "binding signal": 0.368},
      {"sequence": "CACCGATA", "binding signal": 0.152},
      {"sequence": "AAGTAAAT", "binding signal": 0.359},
      {"sequence": "GATAGTCA", "binding signal": 0.000914},
      {"sequence": "CAATCTAA", "binding signal": 0.232},
      {"sequence": "CAGCTCGG", "binding signal": -0.0345},
      {"sequence": "AGCCATAA", "binding signal": 0.127},
      {"sequence": "GATAATAA", "binding signal": 0.174},
      {"sequence": "AGAAACCG", "binding signal": -0.049},
      {"sequence": "CATTCTAC", "binding signal": 0.384},
      {"sequence": "AGGAGACG", "binding signal": -0.19},
      {"sequence": "CTTAGCGC", "binding signal": 0.0409},
      {"sequence": "CAATTACC", "binding signal": 0.0477},
      {"sequence": "CGTATCAA", "binding signal": 0.0404},
      {"sequence": "CAGTGTAC", "binding signal": 0.0867},
      {"sequence": "AAACCTTC", "binding signal": 0.0022},
      {"sequence": "GAAAGTAA", "binding signal": 0.226},
      {"sequence": "CTAAGCGA", "binding signal": -0.171},
      {"sequence": "AGAGAAAG", "binding signal": 0.159},
      {"sequence": "ACGGCAAT", "binding signal": 0.0959},
      {"sequence": "GCTCGCAA", "binding signal": -0.145},
      {"sequence": "ACTTCTAC", "binding signal": 0.231},
      {"sequence": "AATAAAAT", "binding signal": 0.33},
      {"sequence": "AGGGAAAC", "binding signal": -0.0931},
      {"sequence": "GAAAGAAC", "binding signal": 0.0785},
      {"sequence": "AACATATC", "binding signal": 0.233},
      {"sequence": "GGTATACA", "binding signal": 0.15},
      {"sequence": "CACTGCTA", "binding signal": 0.0112},
      {"sequence": "GTATAGAA", "binding signal": 0.278},
      {"sequence": "CTAGTTCA", "binding signal": 0.0257},
      {"sequence": "CCTAATAA", "binding signal": -0.00276},
      {"sequence": "TCACTAGA", "binding signal": 0.155},
      {"sequence": "TAACTAAA", "binding signal": 0.23},
      {"sequence": "CACTAAAA", "binding signal": 0.299},
      {"sequence": "ACCTATTC", "binding signal": 0.0409},
      {"sequence": "AAAAAATG", "binding signal": -0.032},
      {"sequence": "CTAGATCA", "binding signal": 0.199},
      {"sequence": "ACAACGAG", "binding signal": -0.0859},
      {"sequence": "ACATTTGC", "binding signal": 0.205},
      {"sequence": "AGCTATTA", "binding signal": 0.315},
      {"sequence": "AATTTACA", "binding signal": 0.331},
      {"sequence": "ACTATTCT", "binding signal": 0.217},
      {"sequence": "GTGTACAA", "binding signal": 0.213},
      {"sequence": "AGTAATAG", "binding signal": 0.355},
      {"sequence": "ATAACTAG", "binding signal": 0.232},
      {"sequence": "CTAGTTGC", "binding signal": 0.23},
      {"sequence": "GGTCTGCA", "binding signal": -0.0588},
      {"sequence": "GTAGATAC", "binding signal": 0.381},
      {"sequence": "TAAGTCAA", "binding signal": -0.0154},
      {"sequence": "ACTTTGGA", "binding signal": -0.0486},
      {"sequence": "GTATAAAA", "binding signal": 0.32},
      {"sequence": "AGGCCGGA", "binding signal": -0.102},
      {"sequence": "CGATAGAC", "binding signal": 0.063},
      {"sequence": "CGTAATAG", "binding signal": 0.247},
      {"sequence": "GAGTAATA", "binding signal": 0.182},
      {"sequence": "AAATAGCG", "binding signal": 0.13},
      {"sequence": "GCATATAC", "binding signal": 0.18},
      {"sequence": "AAGTAGAA", "binding signal": 0.363},
      {"sequence": "CTGGTCAA", "binding signal": 0.00605},
      {"sequence": "GGAAACCA", "binding signal": -0.105},
      {"sequence": "TAGTAGAA", "binding signal": 0.433},
      {"sequence": "CCTTTTCC", "binding signal": -0.198},
      {"sequence": "AATCTATC", "binding signal": 0.421},
      {"sequence": "TCACTAAA", "binding signal": 0.164},
      {"sequence": "ACGGGAAA", "binding signal": 0.132},
      {"sequence": "AAGTAAGT", "binding signal": 0.263},
      {"sequence": "CAGCCCAG", "binding signal": -0.136},
      {"sequence": "CTTTCTAA", "binding signal": 0.1},
      {"sequence": "CTAGTAAA", "binding signal": 0.289},
      {"sequence": "AGTCTACA", "binding signal": 0.0463},
      {"sequence": "AAAAGTAG", "binding signal": 0.344},
      {"sequence": "CAAACTAA", "binding signal": 0.374},
      {"sequence": "CTACTGTA", "binding signal": 0.384},
      {"sequence": "CTCTACGA", "binding signal": 0.107},
      {"sequence": "AATGTAAA", "binding signal": 0.329},
      {"sequence": "GTAGTGTA", "binding signal": 0.118},
      {"sequence": "ACTTATAT", "binding signal": 0.29},
      {"sequence": "ATTCACTA", "binding signal": 0.174},
      {"sequence": "AACATATA", "binding signal": 0.208},
      {"sequence": "TAGTAACA", "binding signal": 0.345},
      {"sequence": "CAAATCTC", "binding signal": 0.0537},
      {"sequence": "CCTAATCC", "binding signal": 0.0562},
      {"sequence": "GAAATATA", "binding signal": 0.305},
      {"sequence": "ATACCTAC", "binding signal": 0.333},
      {"sequence": "AATCTAGG", "binding signal": 0.171},
      {"sequence": "ACTCGGTA", "binding signal": 0.286},
      {"sequence": "ATTAAACG", "binding signal": 0.0877},
      {"sequence": "AAGGACTG", "binding signal": -0.0637},
      {"sequence": "CTGTAATC", "binding signal": 0.13},
      {"sequence": "AGTCAGCA", "binding signal": -0.0559},
      {"sequence": "CTAAACTA", "binding signal": 0.386},
      {"sequence": "ATTCTACG", "binding signal": 0.179}
    ]}
  ]
}
